This note sets out measurements from PubChem BioAssay AID2501 (Southern Research Specialized Biocontainment Screening …, 2010).

Molecules are shown by their SMILES. About 1,200 (55%) of roughly 2,200 compounds were called active. The limit is not given here; nearly all actives have IC50 up to about 92 µM. So high a share suggests a set chosen from earlier hits. The list shows a part of the results.

The assay is described as follows: counter assay for TAg ATPase ADP read-out – biochemical, ADP-Hunter, fluorescence, counter-screen (AID 2501).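 Also: purified T antigen ATPase.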 To be noted: series mostly up to 100 µM.
With `CN(C)c1ccc(NC(=O)CN2C3CCCC2CC(NC(=O)c2ccccc2)C3)cc1` (stereo not given), the IC50 is 3.12 µM (active).

As to `NCCc1c[nH]c2ccc(O)cc12`, the IC50 is 10.5 µM (active).

Regarding `CCN(CC)c1ccc(N=Cc2c(O)n(-c3cc(OC)ccc3OC)c(=O)[nH]c2=O)cc1`, the IC50 was 6.82 µM (active).

As to `O=C1NC(=O)N(c2ccccc2F)C(=O)/C1=C/c1ccc(Sc2nc3ccccc3[nH]2)o1`, the IC50 entry was “inactive”.

Consider `COc1ccc(/C=C2/C(=O)NC(=S)N(C3CC3)C2=O)cc1CN1C(=O)c2ccccc2C1=O`, for which the IC50 entry was “inactive”.

For the compound `N#CSCC(=O)N1c2ccccc2CCc2ccccc21`, the IC50 result was “inactive”.

Regarding `CNC(=O)Oc1ccc2ncccc2c1`, the IC50 is 24.1 µM (active).

As to `N/C(=N\N=C\c1ccc(O)cc1O)N[N+](=O)[O-]`, the IC50 is 4.1 µM (active).

As for `O=C(O)c1c[nH]c2ccc(S(=O)(=O)N(CCCl)CCCl)cc12`, the IC50 result was “inactive”.

In the case of `CC(C)Nc1ccc(Nc2ccccc2)cc1`, the IC50 is 5.82 µM (active).

Take `COc1cccc(C(=O)NC2CC3CCCC(C2)N3CC(=O)Nc2ccc(N(C)C)cc2)c1` (stereo not given): the 50% inhibitory concentration (IC50) was 3.14 µM (active).

In the case of `O=C1NC(=O)N(c2ccc(Cl)cc2)C(=O)/C1=C\c1ccc(Sc2nc3ccccc3[nH]2)o1`, the IC50 result was “inactive”.

Regarding `O=C1NC(=O)N(c2cccc(Cl)c2)C(=O)/C1=C\c1ccc(Sc2nc3ccccc3[nH]2)o1`, the IC50 result is “inactive”.

On to `COc1cc2c(cc1O)CC[n+]1cc3c(OC)c(OC)ccc3cc1-2`, for which the IC50 was 4.22 µM (active).

As for `CN(C)[C@@H]1C(=O)C(C(N)=O)=C(O)[C@@]2(O)C(=O)C3=C(O)c4c(O)cccc4[C@@](C)(O)[C@H]3[C@H](O)[C@@H]12`, the IC50 result is “inactive”.

In the case of `O=C1NC(=S)NC(=O)C1=Cc1ccc(Br)s1`, the IC50 entry is “inactive”.

With `CN(C)c1ccc(C=C2C(=O)NC(=S)NC2=O)cc1[N+](=O)[O-]`, the IC50 result is “inactive”.

As to `CN(C)[C@@H]1C(=O)C(C(N)=O)=C(O)[C@@]2(O)C(=O)C3=C(O)c4c(O)cccc4[C@@](C)(O)[C@H]3C[C@@H]12`, the IC50 entry is “inactive”.

On to `COC(=O)C1=Nc2ccccc2/C1=C\c1c(O)n(-c2ccc(OC)cc2)c(=O)[nH]c1=O`, for which the IC50 result was “inactive”.

For the compound `CCCCC(=O)N/N=C/c1c(O)n(Cc2ccco2)c(=O)[nH]c1=O`, the IC50 entry is “inactive”.

`COc1cc2c(cc1OC)-c1c(OC)c(OC)cc3c1[C@H](C2)[N+](C)(C)CC3`: the IC50 result was “inactive”.

In the case of `O=C(O)CCn1cc(C=C2C(=O)NC(=S)NC2=O)c(-c2cccc(Cl)c2)n1`, the IC50 entry was “inactive”.

For `COc1cc2c(cc1OC)CC[N+](C)=C2`, the IC50 entry is “inactive”.

On to `O=C(O)c1cc[c]([Hg][Cl])cc1`, for which the IC50 result was “inactive”.

With `O=C1NC(=S)N(c2ccc(F)cc2)C(=O)/C1=C\c1ccoc1`, the IC50 entry is “inactive”.

Take `O=C1NC(=O)C(=Cc2ccc(-c3ccccc3[N+](=O)[O-])o2)C(=O)N1`: the IC50 entry was “inactive”.

Turning to `CN1C(=O)/C(=C/c2cccn2-c2ccc3ccccc3c2)C(=O)NC1=S`, the IC50 entry was “inactive”.

`N#Cc1c(/N=C/c2c(O)n(Cc3ccco3)c(=O)[nH]c2=O)sc2c1CCCC2`: the IC50 is 27.2 µM (active).

Turning to `CN(C)c1ccc(NC(=O)CN2CCC(O)(c3ccccc3)CC2)cc1`, the IC50 is 2.88 µM (active).

As for `O=C1N[C@H](Cc2ccccc2)C(=O)N2[C@@H]3[C@H](C[C@@H]12)c1ccccc1N3OOSc1ccccc1`, the IC50 result was “inactive”.

In the case of `O=c1[nH]c(=S)n(C2CC2)c(O)c1/C=N/Nc1ccccc1`, the IC50 is 3.94 µM (active).

On to `COc1ccc(N2C(=O)/C(=C/c3ccco3)C(=O)NC2=S)cc1`, for which the IC50 entry is “inactive”.

`Cc1cc(/C=C2\C(=O)NC(=O)N(c3ccc(Cl)cc3)C2=O)c(C)n1-c1sc2c(c1C#N)CCCC2`: the IC50 entry is “inactive”.

For `CC[C@H](C)/C=C(C)/C=C/C1=CC2=C(Cl)C(=O)[C@@](C)(OC(C)=O)C(=O)C2=CO1`, the IC50 entry was “inactive”.

With `N/C(=N\[N+](=O)[O-])N/N=C/c1ccc(O)cc1`, the IC50 was 2.93 µM (active).

`COc1ccc(/C=C2/C(=O)N(Cc3ccco3)C(=O)N(C(C)C)C2=O)cc1`: the IC50 entry is “inactive”.

Consider `CC1=NCCc2c1[nH]c1cc(O)ccc21`, for which the IC50 was 4.35 µM (active).

`Nc1ccc2c(c1)Cc1ccccc1-2`: the IC50 was 4.77 µM (active).

For the compound `CCN(CC)c1ccc(N=Cc2c(O)n(-c3ccccc3C)c(=O)[nH]c2=O)cc1`, the IC50 is 7.13 µM (active).

Turning to `CCN(CC)c1ccc(/C=C2\C(=O)NC(=O)N(Cc3ccco3)C2=O)cc1`, the IC50 result is “inactive”.

In the case of `O=C(c1ccc2nc(-c3ccco3)c(-c3ccco3)nc2c1)N1CCC2(CC1)OCCO2`, the IC50 entry was “inactive”.

As to `CC(Cc1ccccc1Sc1ccc(O)cc1)N(C)C` (stereo not given), the IC50 was 1.99 µM (active).

On to `CCCCN1C(=O)/C(=C/c2ccc(N(C)C)cc2)C(=O)N(Cc2ccco2)C1=O`, for which the IC50 result is “inactive”.

As for `CCN(CC)C(=O)c1ccc2c(c1)C1C(Cl)C(Sc3ccccc3[N+](=O)[O-])CC1C(C(=O)O)N2` (stereo not given), the IC50 entry is “inactive”.

With `O=C(CN1CCCC1=O)N1CCOCC1`, the IC50 entry was “inactive”.

Consider `CCCN1CCc2cccc3c2[C@H]1Cc1ccc(O)c(O)c1-3`, for which the IC50 result is “inactive”.

Regarding `COc1cc(/C=C2\C(=O)NC(=O)N(CCc3ccc(F)cc3)C2=O)ccc1O`, the IC50 is 6.23 µM (active).

Regarding `COc1cc(C=C2C(=O)NC(=O)NC2=O)ccc1O`, the IC50 is 19.6 µM (active).

On to `Cc1ccc2c(c1)=NC(=O)/C(=C/c1c(O)[nH]c(=O)[nH]c1=O)C=2`, for which the IC50 result is “inactive”.

`COc1cccc(N2C(=O)NC(=O)/C(=C\c3ccc([N+](=O)[O-])s3)C2=O)c1`: the IC50 result is “inactive”.

Take `CNC(=O)Oc1ccc(-c2cn3cc(Cl)ccc3n2)cc1`: the IC50 entry was “inactive”.

For the compound `O=C1NC(=O)N(c2ccccc2)C(=O)/C1=C/C=C/c1ccco1`, the IC50 result is “inactive”.

As for `O=c1[nH]c(=O)n(Cc2ccccc2)c(O)c1/C=C1\C=Nc2ccccc21`, the IC50 result was “inactive”.

On to `CP(=O)(Nc1ccccc1)C(Cl)(Cl)Cl` (stereo not given), for which the IC50 entry was “inactive”.

Turning to `CCCCN1C(=O)/C(=C/C=C/c2ccco2)C(=O)NC1=S`, the IC50 entry was “inactive”.

For the compound `C=C(C=O)CC1CC(O)[C@]2(C)OC3CC4OC5C[C@]6(C)O[C@]7(C)CCC8OC9C[C@]%10(C)OC%11C(C)=CC(=O)OC%11CC%10OC9C[C@@H](C)C8OC7CC6O[C@]5(C)CC5OC5C4OC3CC2O1` (stereo not given in full), the IC50 entry is “inactive”.

As to `C1=Cc2ccccc2Nc2ccccc21`, the IC50 was 4.79 µM (active).

For the compound `Cc1cccc(N2C(=O)NC(=O)/C(=C/c3ccc(-c4ccc(C(=O)O)c(Cl)c4)o3)C2=O)c1`, the IC50 result is “inactive”.

Turning to `Cc1cccc(OCCn2cccc2/C=C2/C(=O)NC(=O)N(Cc3ccco3)C2=O)c1`, the IC50 result was “inactive”.

For `O=C1NC(=O)C(=Cc2cc3c(cc2[N+](=O)[O-])OCO3)C(=O)N1`, the IC50 result was “inactive”.

With `Cc1ccccc1N1C(=O)NC(=O)/C(=C\c2cnn(-c3ccccc3)c2)C1=O`, the IC50 entry is “inactive”.

Take `O=c1c(O)c(-c2ccc(O)c(O)c2)oc2cc(O)cc(O)c12`: the IC50 is 98.5 µM (active).

Take `Oc1ccc(C[C@H]2NCCc3cc(O)c(O)cc32)cc1O`: the IC50 entry was “inactive”.

In the case of `CN1C2CCC1CC(=NO)C2`, the IC50 entry was “inactive”.

As to `Oc1ccc(/C=N/NP(=S)(c2ccccc2)c2ccccc2)cc1O`, the IC50 was 35.3 µM (active).

For the compound `Cc1ccc2c(c1)C1CN(C)CCC1N2C(=O)Nc1cccc(C(F)(F)F)c1` (stereo not given), the IC50 entry is “inactive”.

For the compound `CNC(C)Cc1ccccc1Sc1ccc(O)cc1` (stereo not given), the IC50 was 2.47 µM (active).

On to `O=C1NC(=O)C(=Cc2ccc(-c3ccc(F)cc3O)o2)C(=O)N1`, for which the IC50 result is “inactive”.

In the case of `O=C(O)c1cccc2c1NC(C(=O)O)C1CC(Sc3ccccc3[N+](=O)[O-])C(Cl)C21` (stereo not given), the IC50 entry is “inactive”.

For the compound `N/C(=N\N=C/c1ccc(-c2ccc(O)c(C(=O)O)c2)o1)N[N+](=O)[O-]`, the IC50 result was “inactive”.
